Data on five compounds can be found in PubChem BioAssay.

“And” between values parts separate entries of the source, which are not always exact repeats. Equal values may be shown once. The source made the active and inactive calls. Rule as the data show it, unless noted: active = parasite load remaining mostly below about 12% (no sharp cut-off); inactive = mostly above about 10%.

A word on the viability: it is a read-out of living cells in per cent, often relative to untreated cells.

Experiment [1] can be described thus: hESC survival regulators, cell-based (AID 493140; call rule not given here;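 also: cells exposed to compounds for four days before counting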). The conditions noted are these: human embryonic stem cell survival screen; stronger effect = higher value.
Experiment [2] is described as follows: liver-stage malaria parasite growth inhibition, primary screen, cell-based, HepG2, luciferase luminescence, HepG2 viability (AID 624349).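 Also: 100% = mean of DMSO negative control wells on the same plate.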 To be noted: P. berghei liver stage in HepG2, luciferase luminescence, concentration not given here; parasite load remaining: stronger effect = lower value; viability: measured here: HepG2 viability without parasites.
Experiment [3] can be described thus: stimulators of nuclear beta-catenin in C2C12, primary screen, imaging, WNT3A-conditioned medium, mouse C2C12, NPC library (AID 1117326; in the data active = nuclear beta-catenin stimulation mostly above about 4.2%, no sharp cut-off; inactive = mostly below about 10%). The conditions noted are these: stronger effect = higher value.
Experiment [4] is described as follows: stimulators of insulin release from INS-1E, primary screen, cell-based, 5 mM glucose, NPC library (AID 1117329;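 active = compound raises insulin release from rat beta cells at 5 mM glucose, no numeric limit stated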). To be noted: rat INS-1E insulin secretion, at 10 µM, stronger effect = higher value.
Experiment [5] can be described thus: growth inhibition of GSK3B-pretreated HCT116 cells – cell-based, CellTiter-Glo, 0.2 to 20 µM (AID 1117336;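 active = compounds lowering colon cancer cell viability after pretreatment blocking the GSK3B kinase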). To be noted: HCT116 viability after GSK3B inhibitor, at 20 µM, stronger effect = higher value.
A short description of experiment [6]: inhibition of endothelial tube formation, primary screen, imaging, VEGF stimulated, CD31 staining, tube area, NPC library (AID 1117340;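 active = compound that reduces growth-factor-driven endothelial tube area in a mixed cell culture, no cutoff stated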). To be noted: VEGF-stimulated ADSC/ECFC co-culture, at 10 µM, stronger effect = higher value.
Experiment [7] is described as follows: glucagon-like peptide 1 release enhancers, primary assay, NCI-H716 cell line, NPC library (AID 1117341;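 active = compound raises GLP1 secretion from the human gut endocrine cells, with no numeric limit stated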). The conditions noted are these: NCI-H716 cells, at 10 µM, stronger effect = higher value.
A short description of experiment [8]: HCT116 colon cancer cell growth inhibition, primary screen, CellTiter-Glo luminescence, NPC library (AID 1117342;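 active = compounds that lower survival of HCT116 colon cancer cells in the luminescence readout, no numeric limit stated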). The conditions noted are these: at 20 µM (top of the series).
Experiment [9] in a line: CellTiter-Glo luminescent readout of SW480 viability loss, NPC library primary (AID 1117343;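 active = compounds that lower viability of the colon cancer cells in the luminescence readout, with no numeric limit stated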). To be noted: CellTiter-Glo luminescence; at 20 µM (top of the series) unless noted. A general note: Cellular ATP, detected with luciferase, serves as a proxy for viable cell number.
Experiment [10] is described as follows: decreased DLD-1 cellular survival, CellTiter-Glo luminescent readout, NPC compound collection, primary HTS (AID 1117346;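 active = compounds that lower survival of DLD-1 colon cancer cells in the luminescence readout, no cutoff given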). To be noted: DLD-1 viability, CellTiter-Glo luminescence; at 20 µM (top of the series).
The nature of experiment [11]: sensitizers of A549 cells to miR-34 induction, primary screen, imaging, A549 dox-inducible miR-34, nuclei and caspase counts (AID 1347080;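 active = compounds whose cell count with miR-34 switched on is under 0.7 times the count with it off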). To be noted: A549 miR-34 inducible, Hoechst nuclei count, 48 h.
The nature of experiment [12]: survival rescue of mitochondrial mutant cells in low glucose, primary screen, MELAS cybrids, Rieske KO mouse fibroblasts, CellTiter-Glo (AID 1508586;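 active = mean z-score across replicates of 1.96 or higher in either the MELAS or the Rieske mutant cell line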;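 also: z relative to plate mean and SD of compound and empty wells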).
Where [13] appears, read: stronger effect = lower value, cell number ratio, induced over uninduced.
Where [14] appears, read: measured here: relative caspase fold change +Dox/-Dox.
[15] abbreviates: measured here: total cells with miR-34 induction, stronger effect = lower value.
Where [16] appears, read: measured here: total cells without miR-34 induction.
The mark [17] stands for this setting: MELAS cybrid survival, CellTiter-Glo 48 h, stronger effect = higher value.
Setting [18] is: Rieske KO mouse fibroblast survival, CellTiter-Glo 72 h.

Turning to `CCCCc1cc2ccccc2c(OCCN(C)C)n1`, the survival in experiment [1] was 4.17 (inactive). In experiment [2], the parasite load remaining was 105% (inactive) and 71.5% (inactive). The viability in [2] is 105% and 79.9%. Besides, the nuclear beta-catenin stimulation in [3] (at 10 µM) is 0.2% (inactive); in experiment [3] (stimulation, at 2 µM) it was -0.1%. The insulin secretion stimulation in experiment [4] was 4.6% (inactive). Further, the viability decrease in experiment [5] was -84.3% (inactive). Further, the tube area decrease in experiment [6] is 15.9% (inactive). In addition, the GLP1 secretion stimulation in experiment [7] is 3.1% (inactive). Further, in [8], the inhibition of viability is 22.3% (inactive). Further, the viability decrease (inhibition) in [9] was 72.1% (active); in experiment [10], -3.7% (inactive). For the same compound, the fold change was 0.931 (inactive) in [11] (setting [13]) and 1.26 in experiment [11] (setting [14]). Moreover, the cell count is 6620 in experiment [11] (setting [15]) and 7110 in experiment [11] (setting [16]). The z-score was 0.0733 (inactive) in experiment [12] (setting [17]) and 0.0128 in experiment [12] (setting [18]).

Regarding `CCOC(=O)/C=C(C)/C=C/C=C(C)/C=C/c1c(C)cc(OC)c(C)c1C`, the parasite load remaining in [2] was 13.4% (inactive). Moreover, the viability in [2] is 74%. Also, the nuclear beta-catenin stimulation in [3] (at 10 µM) was -2.1% (inactive); in experiment [3] (stimulation, at 2 µM) it was -0.4%. For the same compound, in [4], the insulin secretion stimulation was 2.6% (inactive). In experiment [5], the viability decrease was 62.2% (active). Besides, the tube area decrease in experiment [6] is 3.9% (inactive). Further, in experiment [7], the GLP1 secretion stimulation was -2.9% (inactive). Also, the inhibition of viability in experiment [8] is 59.4% (active). In addition, the viability decrease (inhibition) is 60.3% (active) in experiment [9] and 25.3% (inactive) in experiment [10]. Also, the results for the fold change in [11] (setting [13]) and in experiment [11] (setting [14]) were 0.857 (inactive) and 1, respectively. The cell count in experiment [11] (setting [15]) worked out at 9250; in experiment [11] (setting [16]) it was 10800. Besides, the z-score is 0.196 (inactive) and -0.0105 (inactive) in experiment [12] (setting [17]); 0.164 and -0.496 in [12] (setting [18]).

Take `CN(CCCCCCCCCCN(C)C(=O)Oc1cccc([N+](C)(C)C)c1)C(=O)Oc1cccc([N+](C)(C)C)c1`: in experiment [2], the parasite load remaining was 77.5% (inactive). In addition, in experiment [2], the viability came out at 106%. For the same compound, the nuclear beta-catenin stimulation was -0.9% (inactive) in [3] (at 10 µM) and -0.7% in [3] (stimulation, at 2 µM). Moreover, in experiment [4], the insulin secretion stimulation is 2.2% (inactive). In experiment [5], the viability decrease was 30.1% (inactive). In addition, in [6], the tube area decrease was -9.4% (inactive). Further, the GLP1 secretion stimulation in experiment [7] is -4.4% (inactive). In [8], the inhibition of viability was 57.4% (active). The viability decrease (inhibition) in experiment [9] was 39.3% (inactive); in [10], 10.2% (inactive). For the same compound, the figures for the fold change in experiment [11] (setting [13]) and in experiment [11] (setting [14]) were 0.802 (inactive) and 1.05, respectively. For the same compound, the cell count was determined as 8660 in experiment [11] (setting [15]) and 10800 in experiment [11] (setting [16]). For the same compound, the values for the z-score in [12] (setting [17]) and in experiment [12] (setting [18]) were -1.21 (inactive) and -0.227, respectively.

On to `CC(CNC1CCCCC1)OC(=O)c1ccccc1` (stereo not drawn), for which, in [1], the survival is 2.08 (inactive). Moreover, the parasite load remaining in experiment [2] is 83.5% (inactive). In addition, in experiment [2], the viability was determined as 92%. In addition, the nuclear beta-catenin stimulation in experiment [3] (at 10 µM) was 0.9% (inactive); in [3] (stimulation, at 2 µM), 2.3%. Besides, in experiment [4], the insulin secretion stimulation is 5.6% (inactive). For the same compound, the viability decrease in [5] is -14.5% (inactive). For the same compound, the tube area decrease in experiment [6] was 19.9% (inactive). Also, in experiment [7], the GLP1 secretion stimulation was 3.9% (inactive). The inhibition of viability in experiment [8] was -12.8% (inactive). The viability decrease (inhibition) in [9] is -11.7% (inactive); in experiment [10] it was -10.5% (inactive). For the same compound, the fold change is 0.95 (inactive) in [11] (setting [13]) and 0.946 in [11] (setting [14]). In addition, the values for the cell count in [11] (setting [15]) and in experiment [11] (setting [16]) were 9180 and 9670, respectively. The values for the z-score in [12] (setting [17]) and in [12] (setting [18]) were -0.814 (inactive) and -0.57, respectively.

Turning to `CC(C)NC[C@@H](O)COc1ccc(CC(N)=O)cc1`, the survival in experiment [1] was 2.17 (inactive). Also, the parasite load remaining in experiment [2] is 88.2% (inactive). Moreover, the viability in experiment [2] came to 111%. Further, the nuclear beta-catenin stimulation is 0.1% (inactive) in experiment [3] (at 10 µM) and 1.2% in experiment [3] (stimulation, at 2 µM). For the same compound, the insulin secretion stimulation in experiment [4] is -1.9% (inactive). For the same compound, the viability decrease in experiment [5] is -4.35% (inactive). Moreover, in [6], the tube area decrease is -23.3% (inactive). Moreover, the GLP1 secretion stimulation in [7] was 3.3% (inactive). The inhibition of viability in experiment [8] was 1.1% (inactive). In addition, the viability decrease (inhibition) in experiment [9] is 11.3% (inactive); in experiment [10], -7% (inactive). Further, the fold change in [11] (setting [13]) is 0.872 (inactive); in [11] (setting [14]), 1.15. The cell count in experiment [11] (setting [15]) worked out at 9650; in [11] (setting [16]), 11100. The z-score in experiment [12] (setting [17]) was 0.458 (inactive); in experiment [12] (setting [18]), -0.0401.
